Test results published in PubChem BioAssay (NCATS).
Several values for one entry are separate records, joined by “and”; a condition that tells them apart may be missing. Equal values may be shown once. Records with an inconclusive call do not appear. Some compounds were tested as several samples or in several runs, with calls that do not always agree. Activity calls are given as the source filed them. Unless noted, calls come from the whole dose curve; as a rule, active = well fitted curve in the direction sought with a large enough effect; inconclusive = small, poorly fitted or top-dose-only effect, or another doubt; inactive = no such curve, though single readings can be large; an effect the other way counts as inactive or inconclusive.

Assays:
[1] = Redox Reaction Profiling qHTS: Assay Interference Panel against the NCATS CANVASS Library (AID 1347401); note: potency is the fitted concentration of half-maximal effect
Summary of the method: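 Compounds in 11-point series incubated with 5 uM resazurin and 200 uM DTT in 50 mM HEPES pH 7.3, 50 mM NaCl. Resorufin fluorescence (Ex 525/Em 598) read before and after 15 min in the dark.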

[2] = qHTS to identify inhibitors of the type 1 interferon - major histocompatibility complex class I in skeletal muscle: primary screen against the NCATS LOPAC collection (AID 1347405);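 note: lytic HiBiT luminescence reporting HLA-B protein level; % is set by controls: 0 for no effect and ±100 for the full control effect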
Summary of the method: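 Luminescence from HiBiT fused to endogenous HLA-B in CRISPR-engineered human myoblasts served as the read-out. Cells received 4.0 ng/ml IFN-beta plus compound (seven concentrations, 1:4.3 steps, highest 46 uM final) for 24 hrs before lytic detection.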

[3] = qHTS to identify inhibitors of the type 1 interferon - major histocompatibility complex class I in skeletal muscle: primary screen against the NCATS Pharmaceutical Collection (AID 1347407);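 note: luminescence of HiBiT knocked into endogenous HLA-B as interferon-induced MHC class I level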; note: potency is the fitted concentration of half-maximal effect
Summary of the method: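 HLA-B HiBiT myoblasts, dexamethasone-free growth medium + 4 ng/ml IFN-b; compounds pinned 1 h after seeding, […] from 46 uM; 24 h, 37 C, 5% CO2; lytic HiBiT detection, 10 min RT, luminescence.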

[4] = qHTS for inhibitors of adenylyl cyclases using a fission yeast platform: a pilot screen against the NCATS LOPAC library (AID 1347410);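 note: plate controls were DMSO vehicle for no effect and DPI positive control for full effect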
Summary of the method: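 Read-out: fbp1-GFP fluorescence by laser scanning cytometry (488 nm laser), a gain of signal when AC/cAMP-PKA signalling is inhibited. Strain CHP2027 expressing AC9, GNAS and PDE4D2; compounds at up to 57 µM; 18 h, 30C.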

[5] = qHTS to identify inhibitors of the type 1 interferon - major histocompatibility complex class I in skeletal muscle: primary screen against the NCATS Mechanism Interrogation Plate v5.0 (MIPE) Libary (AID 1347411); note: nearly all actives have a fitted effect of over 65% in size; note: potency is the fitted concentration of half-maximal effect
Summary of the method: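 Luminescence from HiBiT-tagged endogenous HLA-B*08:01 served as the MHC class I read-out. CRISPR-engineered C25cl48 human myoblasts received 4.0 ng/ml IFN-beta plus compound for 24 hrs, with an 11-point, 1:3 series topping at 46 uM final.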

[6] = molecular target: Protein phosphatase 1D (Homo sapiens) (UniProt O15297); test: RapidFire Mass Spectrometry qHTS Assay for Modulators of WT P53-Induced Phosphatase 1 (WIP1) (AID 1347424);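 note: amount of dephosphorylated VEPPL-S-QETFS peptide product formed by WIP1; series mostly up to about 63 µM; plate controls were DMSO wells for no effect and GSK830371 inhibitor control at 10 µM for full effect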
Summary of the method: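 10 nM WIP1 preincubated with compounds 1 hr at room temperature in pH 7.5 Tris buffer with 30 mM MgCl2, 1 mM TCEP; 2 uM VEPPL-pS-QETFS phosphopeptide for 5 min, formic acid quench; dephosphorylated product quantified by RapidFire MS against labelled standard.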

[7] = molecular target: Protein phosphatase 1D (Homo sapiens) (UniProt O15297); test: Rhodamine-PBP qHTS Assay for Modulators of WT P53-Induced Phosphatase 1 (WIP1) (AID 1347425); note: % of control where 0% means no effect
Summary of the method: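 Read-out: Rhodamine-PBP fluorescence (ex 525/em 598 nm) for released Pi, read each minute for 11 min after adding 10 uM VEPPL-pS-QETFS; signal taken as f1 minus pre-substrate f0. Enzyme 5 nM WIP1 with 1 hr room-temperature compound preincubation.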

[8] = Validation qHTS assay for inhibitors of Activation Induced Cytidine Deaminase (AID): UDG Counterscreen signal (AID 1347427); note: 0% is about no effect
Summary of the method: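 Counterscreen read of UDG activity (2 U/mL, 4/3x) in the FRET deamination format with AID (1 uM, 4/3x), DJC20/DJC23 substrates (250 nM, 4x), 4 h at room temperature. NaOH stop, fluorescence at 560 ex/665 em.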

[9] = molecular target: Single-stranded DNA cytosine deaminase (Homo sapiens) (UniProt Q9GZX7); test: Validation qHTS assay for inhibitors of Activation Induced Cytidine Deaminase (AID): AID signal (AID 1347429); note: % is set by controls: 0 for no effect and ±100 for the full control effect
Summary of the method: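 Fluorescence at 540 nm excitation and 590 nm emission reports ssDNA cytosine deamination by AID, with UDG in the same well. Compound-treated reactions ran 4 hr at room temperature with DJC20/DJC23 substrate, followed by 30 min NaOH treatment.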

[10] = Primary qHTS for inhibitors of La Crosse Virus (LACV) - induced cell death in SH-SY5Y cells (AID 1508616);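 note: top concentration of the series differs between compounds; 0% = infected DMSO wells and 100% = uninfected DMSO wells; higher means more rescue of cells from virus-induced death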
Summary of the method: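 Protection against LACV-induced cell death is scored in SH-SY5Y cells exposed to compounds and virus (0.01 MOI) for 6 days. Data normalized to virus-infected DMSO wells and virus-free DMSO wells.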

[11] = Primary qHTS for small molecule stabilizers of the endoplasmic reticulum resident proteome: Secreted ER Calcium Modulated Protein (SERCaMP) assay (AID 1508630); note: % is set by controls: 0 for no effect and ±100 for the full control effect
Summary of the method: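 GLuc-SERCaMP-expressing SH-SY5Y cells, pretreated 16 h with compound, are challenged with thapsigargin to empty ER calcium stores; after 4 h, coelenterazine is added directly to the medium and luminescence is imaged.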

[12] = molecular target: Calcium and integrin-binding protein 1 (Homo sapiens) (UniProt Q99828); test: Validation qHTS for Identification of Calcium Integrin Binding protein 1 (CIB1) Competitor (AID 1508618); note: % is set by controls: 0 for no effect and ±100 for the full control effect
Summary of the method: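 CIB1-GST (1 uM final) in 5 mM HEPES pH 7.4, 125 mM NaCl, 5 mM CaCl2, 0.01% Tween20 was preincubated 15 min at room temperature with compound (up to 114 uM), then FITC-alphaIIb peptide (100 nM) added for 15 min; fluorescence polarization read.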

[13] = molecular target: Calcium and integrin-binding protein 1 (Homo sapiens) (UniProt Q99828); test: Primary qHTS for Identification of Calcium Integrin Binding Protein 1 (CIB1) Competitor (AID 1508620)
Summary of the method: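 Fluorescence polarization competition: GST-tagged CIB1 (1 uM final) preincubated with compound 15 min at room temperature, then FITC-labelled alphaIIb peptide (100 nM final) added. After 15 min at room temperature, polarization read at Ex 480/Em 540.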

[14] = A High-Content qHTS Against Drug Library for the Identification of Small Molecules that Inhibit DYT1 Early Onset Primary Dystonia-Associated Cell Pathology (AID 1645839; calls by dose curve; note: series mostly up to about 46 µM)
Summary of the method: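 Flp-In T-REx 293 cells with tetracycline-inducible EGFP-delE hTOR1A (WT EGFP-hTOR1A as reference), 800 cells/well; compound added with tetracycline, 48 h at 37 C. Fixed, permeabilized cells imaged; %pathology (punctate TorsinA) primary, cell count counterscreen.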

[15] = molecular target: Cytochrome P450 2D6 (Homo sapiens) (UniProt P10635); test: Cytochrome P450 family 2 subfamily D member 6 (CYP2D6) small molecule antagonists: luciferase biochemical (cell-free) qHTS assay (AID 1645840; active = well fitted curve in the direction sought with a large enough effect in the repeat runs; an effect the other way counts as inactive or inconclusive; note: nearly all actives have a fitted effect of over 55% in size; note: potency is the fitted concentration of half-maximal effect)
Summary of the method: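 P450-Glo luminescent screen: recombinant CYP2D6 enzyme–proluciferin substrate mix preincubated with compound 10 min at room temperature, then NADPH regeneration added for 1 h at room temperature. Detection reagent added for 20 min; luciferin light read as relative luminescence units.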

[16] = Counterscreen qHTS for small molecule stabilizers of the endoplasmic reticulum resident proteome: GLuc-NoTag assay (AID 1508627);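 note: SH-SY5Y cells given compound then 100 nM thapsigargin to empty ER calcium; series mostly up to about 76 µM; 0% = thapsigargin alone and -100% = DMSO vehicle control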
Summary of the method: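 SH-SY5Y cells stably expressing constitutively secreted GLuc without SERCaMP tag, exposed to compound for 19 hr, then to 100 nM thapsigargin for 4 hr at 37C. Medium luciferase was read by coelenterazine luminescence without lysis.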

[17] = Confirmatory qHTS for small molecule stabilizers of the endoplasmic reticulum resident proteome: Secreted ER Calcium Modulated Protein (SERCaMP) assay (AID 1508628); note: nearly all actives have a fitted effect of over 40% in size; note: potency is the fitted concentration of half-maximal effect
Summary of the method: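 SH-SY5Y cells stably expressing GLuc-SERCaMP, treated 16 h with compound (primary 1.53, 7.67, 38.3 uM; confirmation 11 concentrations, up to 76.6 uM), then 100 nM thapsigargin for 4 h. Secreted Gaussia luciferase in medium read by coelenterazine luminescence.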

[18] = Cell Viability qHTS for small molecule stabilizers of the endoplasmic reticulum resident proteome (AID 1508629); conditions: cell viability counter-screen, 100 nM thapsigargin for final 4 h
[19] = molecular target: Cytochrome P450 3A4 (Homo sapiens) (UniProt P08684); test: Cytochrome P450 family 3 subfamily A member 4 (CYP3A4) small molecule antagonists: luciferase qHTS assay (AID 1645841; active = well fitted curve in the direction sought with a large enough effect in the repeat runs; an effect the other way counts as inactive or inconclusive; note: nearly all actives have a fitted effect of over 45% in size)
Summary of the method: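 P450-Glo CYP3A4 enzyme with proluciferin substrate preincubated 10 min with compound at room temperature, then NADPH regeneration 1 h. Luciferin detection reagent added for 20 min; luminescence recorded. Ketoconazole positive control.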

Sequence of Cytochrome P450 2D6 (Homo sapiens) (P10635 whole entry, looked up): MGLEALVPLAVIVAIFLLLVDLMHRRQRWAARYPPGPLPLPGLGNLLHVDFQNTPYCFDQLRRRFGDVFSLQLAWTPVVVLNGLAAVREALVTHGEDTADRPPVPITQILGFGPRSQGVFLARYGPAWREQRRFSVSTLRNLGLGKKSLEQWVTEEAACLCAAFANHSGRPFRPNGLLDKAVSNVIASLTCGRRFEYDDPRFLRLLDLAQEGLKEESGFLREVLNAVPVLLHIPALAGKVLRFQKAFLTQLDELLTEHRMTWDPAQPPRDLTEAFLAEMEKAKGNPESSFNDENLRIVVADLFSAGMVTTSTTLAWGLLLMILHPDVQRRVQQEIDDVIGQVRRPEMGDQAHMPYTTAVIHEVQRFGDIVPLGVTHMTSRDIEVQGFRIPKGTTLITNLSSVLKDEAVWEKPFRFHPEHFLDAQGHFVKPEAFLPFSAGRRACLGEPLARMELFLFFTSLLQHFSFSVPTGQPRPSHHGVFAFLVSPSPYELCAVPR
Sequence of Protein phosphatase 1D (Homo sapiens) (O15297 whole entry, looked up): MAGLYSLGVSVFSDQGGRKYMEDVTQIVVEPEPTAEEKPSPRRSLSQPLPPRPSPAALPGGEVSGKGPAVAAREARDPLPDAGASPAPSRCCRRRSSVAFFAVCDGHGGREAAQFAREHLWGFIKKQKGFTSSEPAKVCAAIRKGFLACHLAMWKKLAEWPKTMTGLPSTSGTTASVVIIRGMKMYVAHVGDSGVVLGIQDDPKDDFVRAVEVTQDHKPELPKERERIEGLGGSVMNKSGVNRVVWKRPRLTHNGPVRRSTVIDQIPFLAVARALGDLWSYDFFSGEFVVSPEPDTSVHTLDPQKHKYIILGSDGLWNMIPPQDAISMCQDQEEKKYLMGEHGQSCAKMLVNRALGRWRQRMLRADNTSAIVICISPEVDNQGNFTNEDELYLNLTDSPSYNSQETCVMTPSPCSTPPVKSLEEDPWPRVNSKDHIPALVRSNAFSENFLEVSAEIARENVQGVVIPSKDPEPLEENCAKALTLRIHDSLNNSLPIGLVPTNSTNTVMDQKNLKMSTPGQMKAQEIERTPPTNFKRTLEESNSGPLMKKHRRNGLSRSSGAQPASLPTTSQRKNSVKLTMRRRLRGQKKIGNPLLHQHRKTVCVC
Sequence of Calcium and integrin-binding protein 1 (Homo sapiens) (Q99828 whole entry, looked up): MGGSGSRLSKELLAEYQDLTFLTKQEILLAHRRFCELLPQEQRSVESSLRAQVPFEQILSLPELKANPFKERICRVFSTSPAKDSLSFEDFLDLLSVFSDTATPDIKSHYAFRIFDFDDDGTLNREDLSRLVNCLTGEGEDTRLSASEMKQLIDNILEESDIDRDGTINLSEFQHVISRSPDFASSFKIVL
Sequence of Single-stranded DNA cytosine deaminase (Homo sapiens) (Q9GZX7 whole entry, looked up): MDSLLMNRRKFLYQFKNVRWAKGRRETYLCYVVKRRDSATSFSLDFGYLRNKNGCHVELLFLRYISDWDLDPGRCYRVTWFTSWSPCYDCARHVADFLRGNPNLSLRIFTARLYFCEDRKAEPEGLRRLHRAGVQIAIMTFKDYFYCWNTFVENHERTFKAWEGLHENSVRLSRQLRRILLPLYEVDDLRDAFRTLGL
Sequence of Cytochrome P450 3A4 (Homo sapiens) (P08684 whole entry, looked up): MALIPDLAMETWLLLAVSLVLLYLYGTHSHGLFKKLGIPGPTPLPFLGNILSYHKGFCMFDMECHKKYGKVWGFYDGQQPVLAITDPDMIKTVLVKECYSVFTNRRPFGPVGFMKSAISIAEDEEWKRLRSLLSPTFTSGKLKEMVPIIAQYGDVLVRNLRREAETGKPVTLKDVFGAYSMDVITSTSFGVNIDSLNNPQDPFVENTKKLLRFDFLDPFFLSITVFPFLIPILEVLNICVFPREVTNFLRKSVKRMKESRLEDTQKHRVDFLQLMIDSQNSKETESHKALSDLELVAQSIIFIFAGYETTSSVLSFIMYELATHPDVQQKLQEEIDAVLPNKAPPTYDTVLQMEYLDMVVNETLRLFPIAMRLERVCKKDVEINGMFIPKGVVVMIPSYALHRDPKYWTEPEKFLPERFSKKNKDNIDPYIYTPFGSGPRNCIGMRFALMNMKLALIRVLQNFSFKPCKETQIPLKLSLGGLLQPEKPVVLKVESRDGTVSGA

COC(=O)[C@@H]1[C@H]2C[C@H]3c4[nH]c5ccccc5c4CCN3C[C@@H]2CC[C@@H]1O
inactive: Potency [1] | Potency [2] | Potency [3] | outcome [4] | Potency [5] | outcome [6] | outcome [7] | outcome [8] | Potency [9] | outcome [10] | Potency [11]

O=C1NC(=O)C(c2ccccc2)(c2ccccc2)N1
inactive: Potency [2] | Potency [3] | outcome [4] | outcome [6] | outcome [7] | outcome [8] | Potency [9] | outcome [10] | outcome [12] | Potency [13] | Potency [11] | Potency [14] | Potency [15]

OC[C@@H](O)[C@H](O)[C@H](O)[C@@H](O)CO
inactive: Potency [3] | outcome [6] | outcome [7] | outcome [10] | Potency [13] | Potency [11] | Potency [14] | Potency [15]

NCCS
inactive: Potency [2] | Potency [3] | outcome [4] | outcome [6] | outcome [7] | outcome [8] | Potency [9] | outcome [10] | outcome [12] | Potency [13] | Potency [11] | Potency [14] | Potency [15]

COc1cc2ncnc(Nc3ccc(F)c(Cl)c3)c2cc1OCCCN1CCOCC1
inactive: Potency [3] | outcome [6] | outcome [7] | Potency [13] | Potency [16] | Potency [11]
active: Potency [15] 4.9 µM

COC[C@@H](c1ccc(C(F)(F)F)cc1)N1CCN(C2(C)CCN(C(=O)c3c(C)ncnc3C)CC2)C[C@H]1C
inactive: Potency [3] | outcome [6] | outcome [7] | outcome [10] | Potency [13] | Potency [11]

O=C(O)Cc1cccc2ccccc12
inactive: Potency [3] | outcome [6] | outcome [7] | outcome [10] | Potency [13] | Potency [14] | Potency [15]

C[C@@H](O)[C@H]1C(=O)N2C(C(=O)O)=C(S[C@@H]3CN[C@H](C(=O)N(C)C)C3)[C@H](C)[C@H]12
inactive: Potency [3] | outcome [6] | outcome [7] | outcome [10] | Potency [13] | Potency [11] | Potency [14] | Potency [15]

COc1ccccc1N1CCN(CCCNc2cc(=O)n(C)c(=O)n2C)CC1
inactive: Potency [2] | Potency [3] | outcome [4] | outcome [6] | outcome [7] | outcome [8] | Potency [9] | outcome [10] | outcome [12] | Potency [13] | Potency [11] | Potency [14]

Cc1cccc(C)c1OCC(C)N (stereo not given)
inactive: Potency [2] | Potency [3] | outcome [4] | outcome [6] | outcome [7] | outcome [8] | Potency [9] | outcome [10] | Potency [11] | Potency [14]
active: Potency [15] 13.8 µM and 21.3 µM

O=C(NCCN1CCOCC1)c1ccc(Cl)cc1
inactive: Potency [2] | Potency [3] | outcome [4] | outcome [6] | outcome [7] | outcome [8] | Potency [9] | outcome [10] | outcome [12] | Potency [13] | Potency [11] | Potency [14]
active: Potency [15] 9.77 µM

O=C(O)C(O)Cc1ccc(O)c(O)c1 (stereo not given)
active: Potency [1] 15.2 µM
inactive: Potency [13]

CC1=C(/C=C/C(C)=C/C=C/C(C)=C/C(=O)Nc2ccc(O)cc2)C(C)(C)CCC1
inactive: Potency [3] | outcome [4] | outcome [7] | outcome [8] | Potency [9] | outcome [10] | outcome [12] | Potency [13] | Potency [16] | max response [18] 14.9% | Potency [11]
inactive and 31.6 µM (active): Potency [17]

CN(C)CCC(c1ccccc1)c1ccccn1 (stereo not given)
inactive: Potency [2] | Potency [3] | outcome [4] | outcome [6] | outcome [7] | outcome [8] | Potency [9] | outcome [10] | outcome [12] | Potency [13] | Potency [16] | Potency [17] | Potency [11] | Potency [14]

O=C(CCCCCCC(=O)Nc1ccccc1)NO
inactive: outcome [6] | outcome [7] | Potency [13] | Potency [11]
active: Potency [3] 4.19 µM | Potency [5] 1.47 µM | Potency [15] 4.9 µM

CCn1cc(C(=O)O)c(=O)c2ccc(C)nc21
inactive: Potency [2] | Potency [3] | outcome [4] | outcome [6] | outcome [7] | outcome [8] | Potency [9] | outcome [10] | Potency [13] | Potency [14] | Potency [15]

CCN(CC)C(=O)c1ccc(O)c(OC)c1
inactive: Potency [2] | Potency [3] | outcome [4] | outcome [6] | outcome [7] | outcome [8] | Potency [9] | outcome [10] | outcome [12] | Potency [13] | Potency [11] | Potency [14] | Potency [15]

COc1ccc(Cc2nccc3cc(OC)c(OC)cc23)cc1OC
inactive: Potency [2] | outcome [4] | outcome [8] | Potency [9] | outcome [12]

COc1ccc2cccc(CCNC(C)=O)c2c1
inactive: Potency [3] | Potency [5] | outcome [6] | outcome [7] | outcome [10] | Potency [13] | Potency [14]

N#C[C@H]1C[C@H]2C[C@@H]2N1C(=O)[C@@H](N)C12CC3CC(CC(O)(C3)C1)C2
inactive: Potency [3] | outcome [6] | outcome [7] | outcome [10] | Potency [11] | Potency [14] | Potency [15]

O=C1NCC2(CCN(CCc3ccccc3)CC2)O1
inactive: Potency [2] | Potency [3] | outcome [4] | outcome [6] | outcome [7] | outcome [8] | Potency [9] | outcome [10] | outcome [12] | Potency [13] | Potency [11] | Potency [14] | outcome [19]
